# Results from PubChem BioAssay AID1159580 (chemical genetic matrix, 2015).
# “And” between values parts separate entries of the source, which are not always exact repeats. Identical values can stand only once. In all, about 5,500 compounds went through this assay and about 2,000 (36%) were called active. About 18% were inconclusive and are not listed. This is one part of the list. Unmarked numbers belong to inactive results. Cut-off read from the data, not from the text of the source: active = normalized growth mostly below about 0.91 (no sharp cut-off); inconclusive = no clear call, values can overlap the other calls; inactive = mostly above about 0.92.
# Assay: chemical genetic growth profiling, strain panel (AID 1159580);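 note: tested at 20 µM; growth read once vehicle control cultures reached saturation at 30 °C; 1 = growth at the plate median or of vehicle wells; lower values mean less growth of the strain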
# Details: growth OD
compound,measurement,setting,value
CN1C(C(=O)Nc2ccccn2)=C(O)c2ccccc2S1(=O)=O,normalized growth,"S. cerevisiae deletion strains, locus YKL009W, strain mrt4, stronger effect = lower value",0.963
same,normalized growth,"S. cerevisiae deletion strains, locus YKL068W, stronger effect = lower value",0.925 (active)
same,normalized growth,"S. cerevisiae deletion strains, locus YKL085W, strain MDH1 (second series), stronger effect = lower value",0.935
same,normalized growth,"S. cerevisiae deletion strains, locus YKL085W, strain MDH1, stronger effect = lower value",0.935
same,normalized growth,"S. cerevisiae deletion strains, locus YKL160W, strain elf1, stronger effect = lower value",0.933
same,normalized growth,"S. cerevisiae deletion strains, locus YKL190W, strain CNB1, stronger effect = lower value",1.01
same,normalized growth,"S. cerevisiae deletion strains, locus YKR001C, strain vps1, stronger effect = lower value",0.969
same,normalized growth,"S. cerevisiae deletion strains, locus YKR026C, strain gcn3, stronger effect = lower value",0.958
same,normalized growth,"S. cerevisiae deletion strains, locus YKR091W, strain srl3, stronger effect = lower value",0.968
same,normalized growth,"S. cerevisiae deletion strains, locus YLL001W, strain dnm1, stronger effect = lower value",0.963
same,normalized growth,"S. cerevisiae deletion strains, locus YLL026W, stronger effect = lower value",0.93 (active)
same,normalized growth,"S. cerevisiae deletion strains, locus YLL041C, strain sdh2, stronger effect = lower value",0.953
same,normalized growth,"S. cerevisiae deletion strains, locus YLR027C, strain aat2, stronger effect = lower value",0.932
same,normalized growth,"S. cerevisiae deletion strains, locus YLR039C, strain RIC1, stronger effect = lower value",0.984
same,normalized growth,"S. cerevisiae deletion strains, locus YLR058C, strain SHM2, stronger effect = lower value",0.982
same,normalized growth,"S. cerevisiae deletion strains, locus YLR102C, strain apc9, stronger effect = lower value",0.946
same,normalized growth,"S. cerevisiae deletion strains, locus YLR113W, strain HOG1, stronger effect = lower value",0.934
same,normalized growth,"S. cerevisiae deletion strains, locus YLR221C, strain rsa3, stronger effect = lower value",0.925
same,normalized growth,"S. cerevisiae deletion strains, locus YLR258W, strain gsy2, stronger effect = lower value",0.95
same,normalized growth,"S. cerevisiae deletion strains, locus YLR262C, strain YPT6 (second series), stronger effect = lower value",0.919
same,normalized growth,"S. cerevisiae deletion strains, locus YLR262C, strain YPT6, stronger effect = lower value",0.998
same,normalized growth,"S. cerevisiae deletion strains, locus YLR268W, strain sec22, stronger effect = lower value",0.921
same,normalized growth,"S. cerevisiae deletion strains, locus YLR320W, strain mms22, stronger effect = lower value",0.881
same,normalized growth,"S. cerevisiae deletion strains, locus YLR330W, strain CHS5, stronger effect = lower value",0.967
same,normalized growth,"S. cerevisiae deletion strains, locus YLR342W, strain FKS1 (second series), stronger effect = lower value",0.94
same,normalized growth,"S. cerevisiae deletion strains, locus YLR342W, strain FKS1, stronger effect = lower value",0.931
same,normalized growth,"S. cerevisiae deletion strains, locus YLR357W, strain rsc2, stronger effect = lower value",1
same,normalized growth,"S. cerevisiae deletion strains, locus YLR370C, strain arc18, stronger effect = lower value",0.985
same,normalized growth,"S. cerevisiae deletion strains, locus YLR371W, strain rom2, stronger effect = lower value",0.95
same,normalized growth,"S. cerevisiae deletion strains, locus YLR384C, strain iki3, stronger effect = lower value",0.961
same,normalized growth,"S. cerevisiae deletion strains, locus YLR418C, strain cdc73, stronger effect = lower value",0.905
same,normalized growth,"S. cerevisiae deletion strains, locus YML016C, strain PPZ1, stronger effect = lower value",0.965
same,normalized growth,"S. cerevisiae deletion strains, locus YML032C, strain rad52, stronger effect = lower value",0.954
same,normalized growth,"S. cerevisiae deletion strains, locus YML120C, strain ndi1, stronger effect = lower value",0.95
same,normalized growth,"S. cerevisiae deletion strains, locus YML124C, strain tub3, stronger effect = lower value",0.95
same,normalized growth,"S. cerevisiae deletion strains, locus YMR058W, strain fet3, stronger effect = lower value",0.961
same,normalized growth,"S. cerevisiae deletion strains, locus YMR078C, strain ctf18, stronger effect = lower value",0.926
same,normalized growth,"S. cerevisiae deletion strains, locus YMR125W, strain sto1, stronger effect = lower value",0.985
same,normalized growth,"S. cerevisiae deletion strains, locus YMR129W, stronger effect = lower value",0.935
same,normalized growth,"S. cerevisiae deletion strains, locus YMR205C, strain PFK2, stronger effect = lower value",0.781 (active)
same,normalized growth,"S. cerevisiae deletion strains, locus YMR223W, strain ubp8, stronger effect = lower value",0.97
same,normalized growth,"S. cerevisiae deletion strains, locus YMR231W, strain pep5, stronger effect = lower value",0.97
same,normalized growth,"S. cerevisiae deletion strains, locus YMR263W, strain SAP30, stronger effect = lower value",0.996
same,normalized growth,"S. cerevisiae deletion strains, locus YMR307W, strain GAS1, stronger effect = lower value",0.836 and 1
same,normalized growth,"S. cerevisiae deletion strains, locus YNL067W, strain RPL9B, stronger effect = lower value",1
same,normalized growth,"S. cerevisiae deletion strains, locus YNL071W, strain lat1, stronger effect = lower value",0.786 (active)
same,normalized growth,"S. cerevisiae deletion strains, locus YNL128W, strain TEP1, stronger effect = lower value",1.02
same,normalized growth,"S. cerevisiae deletion strains, locus YNL153C, strain GIM3, stronger effect = lower value",0.984
same,normalized growth,"S. cerevisiae deletion strains, locus YNL175C, strain NOP13, stronger effect = lower value",0.971
same,normalized growth,"S. cerevisiae deletion strains, locus YNL183C, strain NPR1, stronger effect = lower value",0.919
same,normalized growth,"S. cerevisiae deletion strains, locus YNL197C, strain WHI3, stronger effect = lower value",0.97
same,normalized growth,"S. cerevisiae deletion strains, locus YNL209W, strain ssb2, stronger effect = lower value",0.982
same,normalized growth,"S. cerevisiae deletion strains, locus YNL224C, strain SQS1, stronger effect = lower value",0.968
same,normalized growth,"S. cerevisiae deletion strains, locus YNL233W, strain BNI4, stronger effect = lower value",0.993
same,normalized growth,"S. cerevisiae deletion strains, locus YNL248C, strain rpa49, stronger effect = lower value",1.26 [resistant] (active)
same,normalized growth,"S. cerevisiae deletion strains, locus YNL250W, strain rad50, stronger effect = lower value",0.923
same,normalized growth,"S. cerevisiae deletion strains, locus YNL271C, strain bni1, stronger effect = lower value",0.911 (active)
same,normalized growth,"S. cerevisiae deletion strains, locus YNL298W, strain CLA4, stronger effect = lower value",0.935
same,normalized growth,"S. cerevisiae deletion strains, locus YNL307C, strain MCK1, stronger effect = lower value",0.82 (active)
same,normalized growth,"S. cerevisiae deletion strains, locus YNL322C, strain KRE1 (second series), stronger effect = lower value",0.943
same,normalized growth,"S. cerevisiae deletion strains, locus YNL322C, strain KRE1, stronger effect = lower value",0.973 and 1
same,normalized growth,"S. cerevisiae deletion strains, locus YNR049C, strain mso1, stronger effect = lower value",0.964
same,normalized growth,"S. cerevisiae deletion strains, locus YNR052C, strain pop2, stronger effect = lower value",0.965
same,normalized growth,"S. cerevisiae deletion strains, locus YOL006C, strain TOP1, stronger effect = lower value",0.999
same,normalized growth,"S. cerevisiae deletion strains, locus YOL012C, strain htz1",0.613
same,normalized growth,"S. cerevisiae deletion strains, locus YOL147C, strain pex11, stronger effect = lower value",0.944
same,normalized growth,"S. cerevisiae deletion strains, locus YOR001W, strain rrp6, stronger effect = lower value",0.92
same,normalized growth,"S. cerevisiae deletion strains, locus YOR061W, strain CKA2, stronger effect = lower value",0.976
same,normalized growth,"S. cerevisiae deletion strains, locus YOR069W, strain VPS5, stronger effect = lower value",0.966
same,normalized growth,"S. cerevisiae deletion strains, locus YOR070C, strain gyp1, stronger effect = lower value",0.973
same,normalized growth,"S. cerevisiae deletion strains, locus YOR080W, strain dia2, stronger effect = lower value",0.978
same,normalized growth,"S. cerevisiae deletion strains, locus YOR083W, strain WHI5 (second series), stronger effect = lower value",0.99
same,normalized growth,"S. cerevisiae deletion strains, locus YOR083W, strain WHI5, stronger effect = lower value",0.946
same,normalized growth,"S. cerevisiae deletion strains, locus YOR106W, strain vam3, stronger effect = lower value",0.965
same,normalized growth,"S. cerevisiae deletion strains, locus YOR136W, strain idh2, stronger effect = lower value",0.988
same,normalized growth,"S. cerevisiae deletion strains, locus YOR144C, strain elg1, stronger effect = lower value",0.953
same,normalized growth,"S. cerevisiae deletion strains, locus YOR184W, strain ser1, stronger effect = lower value",0.961
same,normalized growth,"S. cerevisiae deletion strains, locus YOR231W, strain MKK1, stronger effect = lower value",0.945
same,normalized growth,"S. cerevisiae deletion strains, locus YOR265W, strain rbl2, stronger effect = lower value",0.967
same,normalized growth,"S. cerevisiae deletion strains, locus YOR270C, strain vph1, stronger effect = lower value",0.954
same,normalized growth,"S. cerevisiae deletion strains, locus YOR290C, strain snf2, stronger effect = lower value",0.971
same,normalized growth,"S. cerevisiae deletion strains, locus YOR316C, strain cot1, stronger effect = lower value",0.95
same,normalized growth,"S. cerevisiae deletion strains, locus YPL051W, strain arl3, stronger effect = lower value",0.961
same,normalized growth,"S. cerevisiae deletion strains, locus YPL055C, strain LGE1, stronger effect = lower value",0.987
same,normalized growth,"S. cerevisiae deletion strains, locus YPL078C, strain atp4, stronger effect = lower value",0.95
same,normalized growth,"S. cerevisiae deletion strains, locus YPL106C, strain sse1, stronger effect = lower value",0.989
same,normalized growth,"S. cerevisiae deletion strains, locus YPL240C, strain hsp82, stronger effect = lower value",0.953
same,normalized growth,"S. cerevisiae deletion strains, locus YPL241C, strain CIN2, stronger effect = lower value",0.967
same,normalized growth,"S. cerevisiae deletion strains, locus YPL256C, strain CLN2, stronger effect = lower value",0.907
same,normalized growth,"S. cerevisiae deletion strains, locus YPR119W, strain clb2, stronger effect = lower value",0.931
same,normalized growth,"S. cerevisiae deletion strains, locus YPR141C, strain kar3, stronger effect = lower value",0.923
same,normalized growth,"S. cerevisiae deletion strains, locus YPR163C, strain tif3, stronger effect = lower value",0.885 (active)
same,normalized growth,"S. cerevisiae deletion strains, locus YPR167C, strain met16, stronger effect = lower value",0.962
same,normalized growth,"S. cerevisiae deletion strains, strain wtn01, stronger effect = lower value",0.961
same,normalized growth,"S. cerevisiae strains, strain wild type, stronger effect = lower value",0.984
